Experimental data: the supplement of paper PMC6555819

Key:
Assay in all cases: PBM binding z-score (relative to random genomic background probes); higher = stronger binding; sequences stand for … in GC…GCGATTGACAGCGTAGAATGAAGG
[1] = test system: FXR:RXRa (NR concentration 270 nM, RXRa partner concentration 90 nM)
Outline: (§1)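 Custom Agilent 4×180K protein-binding microarrays carried double-stranded probes. Their 34-nt variable regions held direct-repeat seeds, single-nucleotide variants, half-site ablations and random human genomic background sequences. Arrays were incubated 1 h with ligand-free nuclear receptor dimers in PBS pH 7.4, 2% milk, 0.02% Triton X-100, 1 mM DTT, 0.2 mg/mL BSA and 0.4 mg/ml salmon testes DNA. Antibodies against each partner (one per run) detected binding, and scanned fluorescence was regression-normalized. Binding z-scores use random background probes as reference.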

[2] = test system: LXRa:RXRa (NR concentration 270 nM, RXRa partner concentration 90 nM)
Outline: as §1

[3] = test system: LXRa homodimer (NR concentration 270 nM)
Outline: as §1

[4] = test system: LXRb:RXRa (NR concentration 270 nM, RXRa partner concentration 90 nM)
Outline: as §1

[5] = test system: LXRb homodimer (NR concentration 270 nM)
Outline: as §1

[6] = test system: PPARa:RXRa (NR concentration 270 nM, RXRa partner concentration 90 nM)
Outline: as §1

[7] = test system: PPARg:RXRa (NR concentration 180 nM, RXRa partner concentration 90 nM)
Outline: as §1

[8] = test system: PPARg:RXRa 270nM:90nM, anti-RXR (NR concentration 270 nM, RXRa partner concentration 90 nM)
Outline: as §1

[9] = test system: PPARg:RXRa 30nM:10nM, anti-RXR (NR concentration 30 nM, RXRa partner concentration 10 nM)
Outline: as §1

[10] = test system: PPARg:RXRa 90nM:30nM, anti-RXR (NR concentration 90 nM, RXRa partner concentration 30 nM)
Outline: as §1

[11] = test system: PPARg:RXRa DBDmut IVT, anti-RXR (DBD mutation: RXRa K156A/R161A, NR concentration 270 nM, RXRa partner concentration 90 nM)
Outline: as §1

[12] = test system: PPARg:RXRa IVT, anti-PPARg (NR concentration 270 nM, RXRa partner concentration 90 nM)
Outline: as §1

[13] = test system: PPARg DBDmut:RXRa IVT, anti-PPARg (DBD mutation: PPARg1 K132A/R137A, NR concentration 270 nM, RXRa partner concentration 90 nM)
Outline: as §1

[14] = test system: PPARg DBDmut IVT, anti-PPARg (DBD mutation: PPARg1 K132A/R137A, NR concentration 270 nM)
Outline: as §1

[15] = test system: PPARg homodimer (NR concentration 180 nM)
Outline: as §1

[16] = test system: PXR:RXRa (NR concentration 270 nM, RXRa partner concentration 90 nM)
Outline: as §1

[17] = test system: PXR homodimer (NR concentration 270 nM)
Outline: as §1

[18] = test system: RARa:RXR (NR concentration 270 nM, RXRa partner concentration 90 nM)
Outline: as §1

[19] = test system: RARa homodimer (NR concentration 270 nM)
Outline: as §1

[20] = test system: RARb:RXRa (NR concentration 270 nM, RXRa partner concentration 90 nM)
Outline: as §1

Sequence | PBM binding z-score [1] | PBM binding z-score [2] | PBM binding z-score [3] | PBM binding z-score [4] | PBM binding z-score [5] | PBM binding z-score [6] | PBM binding z-score [7] | PBM binding z-score [8] | PBM binding z-score [9] | PBM binding z-score [10] | PBM binding z-score [11] | PBM binding z-score [12] | PBM binding z-score [13] | PBM binding z-score [14] | PBM binding z-score [15] | PBM binding z-score [16] | PBM binding z-score [17] | PBM binding z-score [18] | PBM binding z-score [19] | PBM binding z-score [20]
ATAGACAGGTGATGAAGGTAACTCAGGCTATCAT | -0.202 | -0.185 | -0.277 | -0.324 | 0.162 | -0.103 | 0.6 | 0.152 | 0.156 | -0.14 | -0.221 | 0.67 | 1.3 | 0.102 | 0.341 | -0.261 | 0.251 | -0.0358 | 0.641 | 0.316
ATCGAAAGGTCGTGAGGTGAGTATACAGAAAGGC | 5.57 | 4.25 | 0.175 | 3.13 | 0.435 | 4.95 | 4.06 | 4.39 | 1.92 | 3.28 | -0.0528 | 2.47 | 1.08 | 1.25 | 2.77 | 3.39 | 0.278 | 4.21 | 0.287 | 4.02
CGAACTAGGTCACGGACAGTGAATCTCCGCACGC | 4.87 | 3.34 | 0.231 | 2.64 | -0.137 | 5.68 | 9.36 | 7.68 | 5.94 | 7.84 | 8.66 | 9.1 | 8.25 | 6.07 | 4.94 | 2.4 | -0.165 | 3.61 | 1.22 | 4.35
CCTCGGAGGGCAGAAGGTCAGAGCTGTCCGCTTT | 1.58 | 1.92 | -0.356 | 1.12 | -1.06 | 2.48 | 0.613 | 2.48 | -0.473 | 1.44 | 0.357 | 0.981 | -1.69 | -1.6 | 0.905 | 1.94 | -0.405 | 2.53 | -0.604 | 3.69
GCTCGAAGGACAAGGTCAGAGCTTTGTCCGTAGA | 1.53 | 1.79 | -0.456 | 0.996 | -0.575 | 2.56 | 0.738 | 1.72 | -0.296 | 0.829 | -0.135 | 0.583 | -0.7 | -0.691 | 0.73 | 1.59 | -0.626 | 2.28 | -0.618 | 3.44
ATATGTAGGTTAGCTGGGGTGATTCAGACTAGGC | 2.08 | 0.979 | 0.289 | 1.32 | 0.553 | 2.85 | 3.26 | 2.89 | 0.853 | 1.94 | 6.78 | 5.76 | 1.88 | 1.63 | 1 | 1.55 | 0.409 | 1.31 | 1.29 | 1.07
CTAACTAGGTCAGAACAGGACAGTGAAGGATGAT | 1.45 | 0.974 | 0.159 | 0.586 | -0.0139 | 3.16 | 6.17 | 4.91 | 2.43 | 4.19 | 7.81 | 7.46 | 1.78 | 0.779 | 1.28 | 0.958 | 0.15 | 0.805 | 0.43 | 2.94
TTGCCTAGGTCATTCAGGGGCCAGTATAGAAAGC | 5.14 | 3.97 | 0.809 | 2.93 | 0.902 | 3.51 | 2.07 | 2.24 | 0.187 | 1.52 | 1.9 | 2.33 | 0.195 | -0.447 | 2.69 | 2.63 | 0.107 | 4.21 | -0.129 | 3.93
ACAGACAGGTGATGAAGGTAACTCAAGCTATCAT | -0.102 | -0.296 | -0.525 | -0.0355 | -0.354 | 0.0252 | 0.537 | -0.224 | 0.113 | -0.261 | 0.0752 | 0.481 | -0.066 | 0.468 | 0.000193 | -0.188 | 0.00644 | -0.191 | 0.18 | 0.252
ATCGAAAGGTCGACGAGGTGAATATACACCGTTT | 5.37 | 3.82 | 0.162 | 3.31 | 0.511 | 4.54 | 3.21 | 3.62 | 1.4 | 2.47 | 0.98 | 2.07 | 1.87 | 0.44 | 2.04 | 3.88 | 1.24 | 4.49 | 1.02 | 3.94
ATCTCTAGGTAAAGATTGTTCAGTGAATGCAAAT | 0.226 | 0.124 | 0.091 | 0.234 | 0.621 | 0.0998 | 0.137 | 0.495 | 0.342 | 0.381 | 2.3 | 1.85 | 0.903 | 0.841 | 0.219 | 0.132 | 0.182 | 0.436 | 1.35 | 0.105
AGAATGAGGTTAAGGTCAGGGAAACAGAATACAT | 5.36 | 4.12 | 0.675 | 3.93 | 0.526 | 5.21 | 5.25 | 5.04 | 2.44 | 4.29 | 3.24 | 4.55 | 1.51 | 0.964 | 3.35 | 3.77 | 1.59 | 4.47 | 2.44 | 4.27
